Epigenetic derep – epigenetic control regulation, reporter derepression. AID 1865. murine LDR cells, GFP reporter derepression, 30 h. Potency, µM (doses to about 53.9 µM), usual class: activators. 0.2% of 280,000 active; note: nearly all actives have a fitted effect of over 60% in size
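Readout is the number of GFP-expressing murine LDR cells, counted by cytometry following washing. Cells were treated with compound for 30 h at 37 C; the stably integrated CMV-GFP locus is normally silent.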
GRP78 ERSR act – induces the endoplasmic reticulum stress response in human glioma cells. 0.02% of 420,000 active. Potency, µM, actives largely listed as activators. U87-MG GRP78 promoter luciferase reporter, 16 h; note: series mostly up to about 76 µM; nearly all actives have a fitted effect of over 35% in size
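ERSR induction read as luciferase luminescence (Bright-Glo, 10 min at room temperature) in stably transfected human U87-MG glioma cells exposed to compounds for 16 h, using GRP78 as sensor.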
Vif-APOBEC3F blk – Vif-A3F binding inhibition; AID 602313; HeLa A3F-eYFP + Vif (tagged APOBEC3F with the HIV-1 protein that degrades it), YFP fluorescence increase; Potency, µM (highest dose often 46.1 µM); 0.2% of 390,000 active; note: nearly all actives have a fitted effect of over 65% in size
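HeLa cells stably expressing Vif plus C-terminally eYFP-tagged A3F were seeded, incubated overnight at 37 deg C, dosed with compound, incubated overnight again at 37 deg C. Yellow fluorescence (Ex 488/Em 500-530) reported blocked Vif-mediated A3F-eYFP degradation.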
Vif-APOBEC3G blk – Vif-A3G binding inhibition | Q9HC16 | HeLa A3G-eYFP + Vif (tagged APOBEC3G with the HIV-1 protein that degrades it), YFP fluorescence, overnight | Potency, µM (top dose mostly 46.1 µM), most hits filed as inhibitors | 0.076% of 410,000 active; note: nearly all actives have a fitted effect of over 60% in size
Target sequence (Q9HC16 whole entry, looked up): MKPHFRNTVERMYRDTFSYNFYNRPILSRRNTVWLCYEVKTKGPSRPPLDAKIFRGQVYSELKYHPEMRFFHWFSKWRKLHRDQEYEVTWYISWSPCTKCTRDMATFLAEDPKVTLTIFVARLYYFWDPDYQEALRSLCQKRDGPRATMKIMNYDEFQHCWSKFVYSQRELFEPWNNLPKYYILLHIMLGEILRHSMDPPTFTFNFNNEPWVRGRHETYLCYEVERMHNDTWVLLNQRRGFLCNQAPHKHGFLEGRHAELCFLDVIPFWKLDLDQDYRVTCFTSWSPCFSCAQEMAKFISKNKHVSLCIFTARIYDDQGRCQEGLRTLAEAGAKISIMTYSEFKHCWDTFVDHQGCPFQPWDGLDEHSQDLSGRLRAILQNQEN
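Read-out is eYFP fluorescence (Ex 488/Em 500-530) from Vif-expressing HeLa A3G-eYFP cells; more signal means A3G escaped Vif-mediated degradation. Cells plated overnight, compound pinned in, incubated overnight at 37 deg C.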
Numbers stand for hits; i = inactive; ? = inconclusive; nt = not tested or not shown; ! = not active in a repeat; [ ] = dose if it differs, or a comment. An excerpt weighted towards active compounds, which were near 0.35% of everything screened. Calls come from the whole dose curve; as a rule, active = well fitted curve in the direction sought with a large enough effect; inconclusive = small, poorly fitted or top-dose-only effect, or another doubt; inactive = no such curve, though single readings can be large; an effect the other way counts as inactive or inconclusive.

SMILES | Epigenetic derep | GRP78 ERSR act | Vif-APOBEC3F blk | Vif-APOBEC3G blk
Cc1cc(C)c2nccc(/C=C/c3ccc(N(C)C)cc3)c2c1 | nt | i | nt | 10µM
O=C(CSc1n[nH]c(-c2ccncc2)n1)Nc1ccccc1C(F)(F)F | nt | i | i | i
CCOC(=O)C1(CCCc2ccccc2)CCN(C(=O)CCOC)CC1 | i | i | i | i
NC(=O)c1ccc(NCCc2ccccc2)c([N+](=O)[O-])c1 | i | i | i | i
CCCCC(=O)Nc1nnc(SCc2cc(=O)n3cc(C)ccc3n2)s1 | i | i | i | i
Cn1ccnc1Sc1nc2ccccc2nc1NS(=O)(=O)c1ccccc1 | i | i | 25µM | i
C=CCn1c(SCC(=O)Nc2cccc(S(N)(=O)=O)c2)nnc1C1CCCCC1 | nt | i | i | i
CC1Cc2ccccc2C[N+]1(C)CC(=O)c1ccc(I)cc1 (centres undefined) | nt | i | nt | i
Nc1c(C(=O)Nc2ccccc2F)sc2nc(-c3cccnc3)ccc12 | i | i | i | i
N#C/C(=C\c1ccc(-c2ccccc2C(=O)O)o1)c1nc2ccccc2[nH]1 | i | i | 22.4µM! | i
Cc1cccn2c(=O)c(/C=C(\C#N)c3nc4ccccc4[nH]3)c(Oc3ccc(C(C)(C)C)cc3)nc12 | ? | i | i | i
CC1(C)CC(=O)C2=C(C1)NC(Nc1nc3ccccc3o1)=NC2c1ccccc1Cl (centres undefined) | nt | i | nt | i
CN(C)c1ccc(/C=C/c2ccnc3c(Cl)ccc(Cl)c23)cc1 | nt | i | nt | 3.5µM
Cc1cc(NC(=O)CSc2nc3c(C)cccc3cc2C#N)no1 | nt | i | 11.2µM | ?
CN(C)c1ccc(C2C=C(c3ccccc3)Nc3nnnn32)cc1 (centres undefined) | i | i | 25.1µM | ?
Nc1c(N(CCC2=CCCCC2)C(=O)c2ccc([N+](=O)[O-])o2)c(=O)[nH]c(=O)n1Cc1ccccc1 | nt | i | 22µM | i
C/C(=N/N=C(\C)c1ccccc1O)c1ccccc1O | nt | i | 18µM | i
CCOc1ccc(CNC(=O)CS(=O)(=O)c2cccc3nsnc23)cc1 | i | i | i | i
O=C(C(=O)N1CCCCCC1)c1c[nH]c2ccccc12 | nt | i | i | i
O=S(Cc1ccc(Cl)cc1)c1ccccc1 (centres undefined) | nt | i | i | i
CC(C)Cn1nnnc1S(=O)(=O)CCc1ccccc1 | i | nt | nt | nt
O=c1[nH]cnc2c1ccn2C1OC(CO)C(O)C1O (centres undefined) | nt | i | i | i
CCOC(=O)c1cnc(-n2nc(C)cc2C)nc1NNc1nc(-c2ccccc2)cc(-c2ccccc2)n1 | i | i | 7.08µM | i
COC(=O)c1cc(Nc2nc3ccccc3nc2NS(=O)(=O)c2ccc(C)cc2)ccc1Cl | i | i | 11µM | i
Nc1ncnc2c1ncn2[C@@H]1O[C@H](CNCc2ccc(OCc3ccccc3)cc2)[C@@H](O)[C@H]1O | nt | i | i | 22µM
SMILES | Epigenetic derep | GRP78 ERSR act | Vif-APOBEC3F blk | Vif-APOBEC3G blk
COc1cc(OC)c(NC(=O)N2CC=C(c3c[nH]c4ccccc34)CC2)cc1Cl | ? | i | ? | ?
CCOC(=O)c1cccc(NC(=O)N2CC=C(c3c[nH]c4ccccc34)CC2)c1 | ? | i | 5.01µM | ?
Cc1c(NC(=O)c2ccc(Br)o2)cccc1-c1nc2ccccc2o1 | i | i | i | i
CC(=O)NC(c1cc(Cl)c2cccnc2c1O)C(C)C (centres undefined) | nt | i | 8.9µM | i
COc1ccccc1NS(=O)(=O)c1cc([N+](=O)[O-])ccc1N/N=C/c1c[nH]c2ccccc12 | ? | i | 11.2µM | 11.2µM
COc1ccc(-c2cn3c(n2)sc2cc(C(=O)NC4CCCCC4)ccc23)cc1 | i | i | i | i
NC(=O)C1CCN(C2=C(NS(=O)(=O)c3ccc(Br)cc3)C(=O)c3ccccc3C2=O)CC1 | nt | i | i | i
COC(=O)[C@H](COC(C)(C)C)NC(=O)O[C@@H]1C(=O)c2cc(OC)ccc2O[C@H]1c1cccc(OC)c1 | i | nt | nt | nt
COc1cc(/C=C2\SC(N)=NC2=O)cc(Br)c1O | nt | i | ? | 11.2µM
CCC(=O)C1=C(c2ccc(F)cc2)N(C(=O)CC)n2c(nnc2C2CCCCC2)S1 | i | i | i | i
CC(=O)N1CCc2nc3sc(C(=O)c4ccc(F)cc4)c(N)c3c(C(F)(F)F)c2C1 | ? | i | 13µM | ?
COCCCNc1nc2ccccc2nc1NS(=O)(=O)c1ccccc1 | i | i | 22.4µM | i
CCn1c2ccccc2c2cc(NC(=O)c3ccc(=O)oc3)ccc21 | i | i | 11.2µM | i
CCOc1ccc(NC(=O)N2CC=C(c3c[nH]c4ccccc34)CC2)cc1 | ? | i | 28.2µM | ?
O=C(Nc1ccc(C(=O)OCc2cc(=O)n3nc(C4CC4)sc3n2)cc1)c1cccc(Cl)c1 | i | i | i | i
COc1ccc(-n2c(O)c(/C=N/NS(=O)(=O)c3ccc(C)c([N+](=O)[O-])c3)c3ccccc3c2=O)cc1OC | i | i | 13µM | 3.5µM
COc1ccc2c(/C=C/c3cc[n+](C)cc3)c[nH]c2c1 | nt | i | 12.6µM | ?
CCCCN1C(=O)/C(=C2/Sc3ccccc3N2C)S/C1=N\c1ncn[nH]1 | i | i | 22.4µM | i
COc1cccc(/C(O)=C/c2nc3ccc(C(=O)NCCc4ccc(Cl)cc4)cc3[nH]c2=O)c1 | 7.9µM | i | 5µM | ?
CN(C)C=Nc1c(Br)cc(Br)c2nonc12 | ? | i | 11.2µM | ?
CC1CNC(=S)N(c2ccccc2)C1=O (centres undefined) | nt | i | i | i
COc1ccc2cc(C#N)c(SCC(=O)N3CC(=O)Nc4ccccc43)nc2c1 | i | i | ? | ?
CCCCCCCC#Cc1ccccc1/C=N/S(=O)C(C)(C)C (centres undefined) | i[10.1 µM] | i | nt | nt
COC(=O)C(C)Oc1cc(OC(C)C(=O)OC)c2c(-c3ccccc3)cc(=O)oc2c1 (centres undefined) | nt | 31.6µM | i | i
Cc1cc(/C=C/c2ccnc3ccccc23)ccc1N | nt | i | nt | 10µM
SMILES | Epigenetic derep | GRP78 ERSR act | Vif-APOBEC3F blk | Vif-APOBEC3G blk
O=C(NC1CCCCCC1)c1ccc2c(c1)sc1nc(-c3ccccc3)cn12 | i | i | 5.01µM | i
CN(C)c1ccc(/C=C/c2ccnc3ccccc23)cc1 | nt | i | nt | 11µM
COc1cc2c3nnc(-c4ccccc4)c-3cn(Cc3ccc(F)cc3)c2cc1OC | ? | i | ? | ?
COc1cc(N2CCCC2)c(OC)cc1/C=C(/C#N)c1ccc(Br)cc1 | 3.16µM | i | 3.98µM | ?
Cc1cc(=O)[nH]c2nnc(SCc3ccccc3F)n12 | i | i | i | i
CCCCCCN1C=CC(=C/C=C(\C#N)C(=O)OCC)C=C1 | 10µM | i | ? | i
O=[N+]([O-])c1ccc(Oc2cccc3cccnc23)c([N+](=O)[O-])c1 | 12.6µM | i | ? | 10µM
CCN1/C(=C\c2ccc3cc(C)ccc3[n+]2CC)Sc2cc(C)c(C)cc21 | 3.16µM | i | ? | i
CSc1nnc(C)c(/C=C/Nc2ccc(F)cc2F)n1 | i | i | i | i
CC(=O)OCCNc1cc(N2CCN(C)CC2)c2noc3c2c1C(=O)c1ccccc1-3 | i | i | ? | ?
c1ccc(-c2n[nH]c(-c3ccccn3)n2)nc1 | i | i | i | i
CC(=O)Nc1ccc2nc(NC(=O)c3ccc([N+](=O)[O-])o3)sc2c1 | nt | ? | i | 12.6µM

Source: PubChem BioAssay
